Experimental data published in PubChem BioAssay (NCI).
About 79,000 compounds went through this panel and 15% of them were active in at least one assay; those are over-represented in the sample as a whole. Rule as the data show it: active = growth inhibition above about 70%; inactive = the rest.

Legend:
[1] = NCI Yeast Anticancer Drug Screen. Data for the rad50 strain (AID 155);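 also: 0% = growth of vehicle-only cultures of the same strain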; conditions: S. cerevisiae rad50 strain growth inhibition; at 50.0 µM; stronger effect = higher value
Summary of the method: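 Readout: growth inhibition relative to vehicle-treated cultures. Compound exposure was carried out in a genetically defined yeast strain deficient in DNA damage repair.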

[2] = NCI Yeast Anticancer Drug Screen. Data for the mec2-1 strain (AID 157); conditions: S. cerevisiae mec2-1 strain, at 50.0 µM, stronger effect = higher value
Summary of the method: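 Using mec2-1 yeast: add compound, measure growth, express inhibition versus vehicle-treated cultures.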

[3] = NCI Yeast Anticancer Drug Screen. Data for the sgs1 mgt1 strain (AID 161);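 also: 0% = growth of cultures given vehicle only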; conditions: S. cerevisiae sgs1 mgt1 strain, at 50.0 µM, stronger effect = higher value
Summary of the method: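 Compounds are added to genetically altered yeast, and growth is compared with cultures given vehicle alone to give percent inhibition.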

[4] = NCI Yeast Anticancer Drug Screen. Data for the cln2 rad14 strain (AID 165);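 also: 0% = growth equal to vehicle treated cultures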; conditions: S. cerevisiae cln2 rad14 strain, at 50.0 µM, stronger effect = higher value
Summary of the method: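 Yeast strain cln2 rad14, bearing defects in cell cycle control and DNA repair, serves as the test system; values reflect growth inhibition compared with vehicle.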

[5] = NCI Yeast Anticancer Drug Screen. Data for the bub3 strain (AID 167); conditions: S. cerevisiae bub3 mutant strain, at 50.0 µM, stronger effect = higher value
Summary of the method: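 Readout: yeast growth inhibition, expressed relative to vehicle-only wells. The test organism is a mutant strain from a panel with lesions in DNA repair or checkpoint genes.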

[6] = NCI Yeast Anticancer Drug Screen. Data for the mlh1 rad18 strain (AID 175); conditions: S. cerevisiae mlh1 rad18 strain growth inhibition; at 50.0 µM; stronger effect = higher value
Summary of the method: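 Steps: expose repair-defective yeast to compound; measure growth; express inhibition against vehicle-treated controls.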

Measured: growth inhibition

COC[C@@H](N=Cc1ccc(OC)cc1)C(C)C
inactive: [1] -12.2% | [2] -19.4% | [3] -49.6% | [4] -28.8% | [5] 25.9% | [6] -30.5%

COc1ccc([N+](=O)[O-])c(OC)c1
inactive: [1] 4.4% | [2] -19.1% | [3] -30.9% | [4] 17.2% | [5] -23.4% | [6] 9.05%

CN(C)c1ccc(/C=N/NC(=O)c2ccc(N)cc2)cc1
inactive: [1] 1.35% | [2] 5.15% | [3] -12.7% | [4] -12.4% | [5] -2.4% | [6] 14.3%

CC(=O)Oc1ccc(OC(C)=O)c2c(OC(C)=O)ccc(OC(C)=O)c12
inactive: [1] 0.45% | [2] 2.15% | [3] 1.55% | [4] -10.3% | [5] 53.8% | [6] -6.8%

COc1nc(C(O)C2OC(C)(C)OCC2O)[nH]c1C#N (configuration not stated)
inactive: [1] 6.05% | [2] 7% | [3] 7.75% | [4] 10.7% | [5] 2.35% | [6] 7.35%

CC(=O)NCC(=O)c1ccccc1
inactive: [1] 12.5% | [2] -2.4% | [3] 3.75% | [4] -7.1% | [5] -6.35% | [6] 9.5%

Nc1ncnc2nc(N3CCN(CCO)CC3)[nH]c12
inactive: [1] 9.45% | [2] -8.75% | [3] -34.1% | [4] -29.5% | [5] -26.2% | [6] -12.5%

Cn1c(COc2ccc(/C=N\N3CCN(/N=C\c4ccc(OCc5c[n+]6ccccc6n5C)cc4)CC3)cc2)c[n+]2ccccc12
inactive: [1] -15.8% | [2] 11.8% | [3] 29.6% | [4] 25.7% | [5] -5.95% | [6] 44%

CCN(CC)CCN1C(=O)N(CCN(CC)CC)C(=O)C(CC)(CC)C1=O
inactive: [1] 13.9% | [2] -2.15% | [3] 12.5% | [4] 22.9% | [5] -1.65% | [6] 34.1%

CCCCCCC(=O)/C=C/c1cccc(OCc2ccccc2)c1
inactive: [1] 32% | [2] 3.8% | [3] 13.3% | [4] 13.6% | [5] 18.4% | [6] 13.7%

C(/C=C/c1ccccc1)=Nc1ccc2c(c1)Cc1ccccc1-2
inactive: [1] 0.4% | [2] -0.35% | [3] -25.8% | [4] -27.9% | [5] -15.8% | [6] 9.9%

NC(CCCCn1nnc2c(=O)[nH]cnc21)C(=O)O (configuration not stated)
inactive: [1] -12.3% | [2] -26.2% | [3] 6% | [4] -36.9% | [5] 7.1% | [6] -15.6%

c1ccc2[nH]c(N=Nc3cccc4c(N=Nc5cc6ccccc6[nH]5)cccc34)cc2c1
inactive: [1] 5.1% | [2] -11.4% | [3] -13.7% | [4] 18.1% | [5] -2.6% | [6] 8.65%

COC(=O)/C=C1/Nc2c(N)nc(N)nc2NC1=O
inactive: [1] 15.1% | [2] 8.2% | [3] 5.95% | [4] -2.1% | [5] -0.9% | [6] 3.15%

CC(C)(SC(=N)N)B(O)O
inactive: [1] -3.2% | [2] -12.3% | [3] -6.55% | [4] 9.35% | [5] -8.35% | [6] -7.7%

COc1ccc(C(=O)c2ccc(C(=O)O)cc2)c(OC)c1
inactive: [1] -5.4% | [2] -17.5% | [3] -14.6% | [4] -48.6% | [5] 5.95% | [6] -27.6%

Cc1cn(C2CCCCC2O)c(=O)[nH]c1=O (configuration not stated)
inactive: [1] -15.8% | [2] -14% | [3] -2.85% | [4] 12.6% | [5] -15.1% | [6] -16.9%

Cc1cc(C)c(S(=O)(=O)O)cc1N
inactive: [1] -2.55% | [2] 2.1% | [3] 6.1% | [4] -42% | [5] -0.05% | [6] -26.1%

Cc1c(Cl)cccc1NC(=O)Oc1ccccc1Cc1ccccc1
inactive: [1] -0.8% | [2] 43.1% | [3] 40% | [4] -2.7% | [5] 67.5% | [6] 52.2%

CC(=O)c1ccc(Cl)c(-n2cccc2)c1
inactive: [1] 4.2% | [2] -12.1% | [3] 13% | [4] 17.6% | [5] 17.8% | [6] -0.45%

COC(CN(C)C(=S)Nc1cccc2ccccc12)OC
inactive: [1] -31.9% | [2] -74% | [3] -23.6% | [4] -11.7% | [5] -6.2% | [6] -30.9%

O=NC1CCCCC1Cl (configuration not stated)
inactive: [1] 3% | [2] -4.15% | [3] 4.6% | [4] -4.45% | [5] 7.05% | [6] 2.55%

O=C(O)COc1ccccc1F
inactive: [1] -27.9% | [2] 12.1% | [3] -14.4% | [4] -25.9% | [5] 3% | [6] -3.85%

CC(C)(C)C1=CC(=O)C(C(C)(C)C)=CC1=O
inactive: [1] -2.35% | [2] 3.2% | [3] -17.2% | [4] -55% | [5] -7% | [6] 17.7%

CC(=O)CCCCO
inactive: [1] -6.8% | [2] -2.5% | [3] 10.8% | [4] -8.55% | [5] 2.8% | [6] -18.1%

CCCCC/C(C)=N\NC(N)=S
inactive: [1] 15.6% | [2] -6.15% | [3] -15.9% | [4] 1.85% | [5] 19.8% | [6] -2.5%

CCOC(=O)CNC(=O)CCC(=O)OC
inactive: [1] -11% | [2] -4.8% | [3] 17.4% | [4] -10.6% | [5] 5.55% | [6] -9.1%

CC(C)(C)C(=O)Nc1c(Cl)c(C2CC2)nn1-c1ccccc1
inactive: [1] 7.55% | [2] -0.55% | [3] 24.7% | [4] 11.3% | [5] 22.4% | [6] 19.4%

COc1cc2c(oc(=O)c3cc4cc([Si](C)(C)C)oc4c(OC)c32)c2cccc(O)c12
inactive: [1] -0.5% | [2] -27.4% | [3] -26.6% | [4] -23.2% | [5] 6.9% | [6] -8.25%

CC(=O)NC1(C)C(C)C2CC1C(C)C2(C)C (configuration not stated)
inactive: [1] 13.2% | [2] -13.8% | [3] -44% | [4] -0.55% | [5] -30.6% | [6] -34.6%

CCCCCCCCCCO
inactive: [1] -1.6% | [2] 4.6% | [3] -5.15% | [4] 5.45% | [5] 3.2% | [6] -1.6%

OCC(O)C(O)C(O)[C@H](O)c1nc2ccccc2[nH]1 (some centres not stated)
inactive: [1] -15.7% | [2] -1.7% | [3] 0.15% | [4] -19.6% | [5] 27.4% | [6] 14.8%

O=C(OCCO)C1CC2CC1C1(C2)OCCO1 (configuration not stated)
inactive: [1] -2% | [2] -13.2% | [3] 13.9% | [4] -12.1% | [5] 42% | [6] 0.5%

COCCNC(C)=O
inactive: [1] 13.8% | [2] 0.7% | [3] 12% | [4] -17.1% | [5] -11.2% | [6] 3.7%

C(=N\OCCc1ccccc1)/c1ccccn1
inactive: [1] -14.7% | [2] -33.1% | [3] -8.95% | [4] -25.3% | [5] 9.7% | [6] 4%

Nc1nc(-c2ccccn2)cc(-c2cc(-c3ccccn3)nc(N)n2)n1
inactive: [1] -12.1% | [2] -11.6% | [3] -18.2% | [4] -0.7% | [5] -9.75% | [6] 6.25%

Cc1ccc2nc[nH]c2c1
inactive: [1] 0.35% | [2] -21.9% | [3] -10.8% | [4] -11.4% | [5] 4.05% | [6] 14.6%
